From PubChem
This is a sample that favours compounds with a hit; in the whole collection about 11% have one here.
JMJD2A Tudor inh: qHTS Assay for Inhibitors of JMJD2A-Tudor Domain | Lysine-specific demethylase 4A (Homo sapiens), O75164 | AID 504339, 2011 | Potency, µM (doses to about 114 µM), without a hit: at the top dose activity change, negative = inhibition, actives largely listed as inhibitors | actives 4.4% (n = 390,000) | AlphaScreen JMJD2A-Tudor / H3K4me3 peptide binding; also: % is scaled to controls: 0 for no effect and ±100 for the full control effect; nearly all actives have a fitted effect of over 50% in size
HP1b chromo inh: HTS for Inhibitors of HP1-beta Chromodomain Interactions with Methylated Histone Tails | AlphaScreen HP1-beta / biotin-H3K9me3 peptide binding | actives 0.56% (n = 390,000) | Potency, µM (doses to about 114 µM), for inactives: top-dose activity change, negative = inhibition, most hits filed as inhibitors | AID 540317, 2011; also: nearly all actives have a fitted effect of over 70% in size
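HP1-beta protein (50 nM final) preincubated 30 min at room temperature with biotinylated H3(1-18)K9me3 peptide (50 nM) in PBS pH 7.4, 0.01% Tween-20, then compound added for 30 min. AlphaScreen streptavidin donor/nickel chelate acceptor beads (10 ug/mL final), 30 min dark, luminescence read.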
G9a inh: qHTS Assay for Inhibitors of Histone Lysine Methyltransferase G9a; Histone-lysine N-methyltransferase EHMT2 (Homo sapiens), Q96KQ7; G9a H3K9 monomethylation, AlphaScreen, 2 h; Potency, µM (doses to about 102 µM), inactives show at the highest dose activity, negative = inhibition, usual class: inhibitors; actives 8.8% (n = 350,000); AID 504332, 2011; also: % is scaled to controls: 0 for no effect and ±100 for the full control effect; nearly all actives have a fitted effect of over 75% in size
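Step 1: enzyme (final 20 nM) with compound, 15 min RT. Step 2: substrate peptide 500 nM and SAM 20 uM, 2 h RT. Step 3: anti-H3K9me1 antibody and AlphaScreen beads, 10 min, then plate read.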
L3MBTL1 inh: qHTS Assay for the Inhibitors of L3MBTL1; Potency, µM (doses to about 57.1 µM), inactives show top-dose activity, negative = inhibition, most hits filed as inhibitors; AlphaScreen L3MBTL1–H3K9me1 peptide binding; Lethal(3)malignant brain tumor-like protein 1 (Homo sapiens), Q9Y468; AID 485360, 2010; actives 0.66% (n = 230,000); also: % is scaled to controls: 0 for no effect and ±100 for the full control effect; nearly all actives have a fitted effect of over 60% in size
Target sequence (Q9Y468 whole entry, looked up): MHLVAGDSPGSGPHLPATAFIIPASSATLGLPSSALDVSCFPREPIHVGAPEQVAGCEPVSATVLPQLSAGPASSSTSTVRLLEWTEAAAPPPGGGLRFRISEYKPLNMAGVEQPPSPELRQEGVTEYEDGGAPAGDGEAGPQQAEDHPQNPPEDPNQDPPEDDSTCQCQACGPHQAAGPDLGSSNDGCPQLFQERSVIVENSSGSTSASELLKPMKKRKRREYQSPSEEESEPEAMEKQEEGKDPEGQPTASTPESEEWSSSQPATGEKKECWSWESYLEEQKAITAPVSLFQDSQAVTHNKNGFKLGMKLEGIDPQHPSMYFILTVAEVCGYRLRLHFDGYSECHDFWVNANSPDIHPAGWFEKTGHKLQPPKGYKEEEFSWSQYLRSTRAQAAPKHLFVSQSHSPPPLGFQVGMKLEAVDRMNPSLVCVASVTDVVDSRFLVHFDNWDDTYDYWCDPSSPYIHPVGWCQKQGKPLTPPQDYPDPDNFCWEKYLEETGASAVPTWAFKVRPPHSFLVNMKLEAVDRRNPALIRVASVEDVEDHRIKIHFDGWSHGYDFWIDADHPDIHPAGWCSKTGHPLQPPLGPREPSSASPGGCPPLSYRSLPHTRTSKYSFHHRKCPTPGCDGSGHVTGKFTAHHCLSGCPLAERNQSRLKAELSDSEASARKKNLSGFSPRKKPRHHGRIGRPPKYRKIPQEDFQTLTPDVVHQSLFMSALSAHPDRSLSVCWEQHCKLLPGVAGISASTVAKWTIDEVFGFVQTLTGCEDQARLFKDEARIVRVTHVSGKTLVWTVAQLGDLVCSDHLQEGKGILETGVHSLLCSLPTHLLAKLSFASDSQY
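Read-out is AlphaScreen signal from streptavidin donor and nickel chelate acceptor beads (10 ug/mL final each) bridging L3MBTL1 (50 nM) and biotinylated K9-monomethylated H3(1-15) peptide (75 nM), after 30 min compound exposure at room temperature.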
BAZ2B inh: qHTS Assay for Inhibitors of BAZ2B; Bromodomain adjacent to zinc finger domain protein 2B (Homo sapiens), Q9UIF8; AID 504333, 2011; AlphaScreen BAZ2B-H3K14Ac peptide displacement; Potency, µM (doses to about 114 µM), for the others: at the highest dose activity change, negative = inhibition, hits mostly inhibitors; actives 4.4% (n = 360,000); also: % is scaled to controls: 0 for no effect and ±100 for the full control effect; nearly all actives have a fitted effect of over 60% in size
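Multi-concentration screen (max 110 uM) measuring displacement of acetylated histone H3 peptide from BAZ2B by AlphaScreen, using 50 nM protein, 50 nM peptide and 10 ug/mL streptavidin donor plus Ni-chelate acceptor beads.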
* = called active by the depositor; u = inconclusive; x = no result shown; ! = repeats disagree; [ ] = another dose, or the depositor's remark. Calls follow the shape of the dose curve; as a rule, active = well fitted inhibition curve with a large enough effect; inconclusive = small, poorly fitted or top-dose-only effect; inactive = no such curve, though single readings can be large or run the other way. Potency is read from the fitted curve at half-maximal effect.

SMILES | JMJD2A Tudor inh | HP1b chromo inh | G9a inh | L3MBTL1 inh | BAZ2B inh
COc1ccc(N2CCN(S(=O)(=O)CCNC(=O)Cc3ccc(Cl)cc3)CC2)cc1 | -4% | 16%[57 µM] | -4%[59 µM] | x | 5%
Cc1ccc(S(=O)(=O)NC(C(=O)N2CCOCCOCCOCCOCC2)C(C)C)cc1 (stereo not drawn) | -9% | 24% | u | x | -21%
CC(C)CC(=O)NC(c1cccs1)c1ccc2cccnc2c1O (stereo not drawn) | 50µM* | 27% | 10% | 8% | 0%
O=C1NN(c2ccc(Br)cc2)C(=O)/C1=C\c1ccc(O)cc1O | u | u | x | -10% | u
COc1ccc2c(C)c(CCC(=O)NCc3ccccc3OC)c(=O)oc2c1 | -3% | 36% | 1%[59 µM] | x | -1%
O=C(C1CCN(S(=O)(=O)c2cnc[nH]2)CC1)N(CCc1ccccc1)Cc1ccccc1 | -8% | 33% | -32% | x | 0%
COc1ccc(NCc2ccc3c(c2)OCO3)cc1Cl | 45µM* | u | u | -28% | 40µM*
CCOc1c(OC(C)=O)ccc(/C=C2\N=C(SCC)SC2=O)c1[N+](=O)[O-] | 79µM* | 14µM* | x | -8% | 45µM*
COc1ccc(OC)c(S(=O)(=O)NCC(c2cccs2)S(=O)(=O)c2ccc(F)cc2)c1 (stereo not drawn) | -22% | 59% | 9%[59 µM] | x | 16%
Cc1cc(NS(=O)(=O)c2ccc(NC(=O)COc3c(C)cc(Br)cc3C)cc2)no1 | -11% | 28% | 56µM*! | x | -34%
CCSc1nc(O)cc(=O)[nH]1 | 3% | 50% | 7%[12.7 µM] | x | -18%
COC(=O)C1=C(C)N(Cc2ccc(OC)cc2)C(=O)C1 | -11% | 22% | 8%[59 µM] | 1% | 34%
CCOC(=O)c1cc(S(=O)(=O)Nc2ccccc2)[nH]n1 | u | 17%[57 µM] | 10µM* | x | 79µM*
COc1cc(C(=O)O[C@H]2C/C(C)=C/CC[C@@]3(C)O[C@@H]3[C@H](O)[C@@H]2C(C)C)cc(OC)c1OC | -13% | 25% | 37%[0.501 µM] | x | -25%
Cc1ccc(C)c(Nc2nc3c(S(=O)(=O)c4ccc(Br)cc4)nnn3c3ccsc23)c1 | 56µM* | 4% | 18µM* | x | 50µM*
CCOC(=O)c1cc(S(=O)(=O)Nc2ccccc2OCC)[nH]n1 | 50µM* | -1%[57 µM] | 8.9µM* | x | 50µM*
CCCCCCCCCc1nc2sc3c(c2c(=O)n1NC(=O)c1ccc([N+](=O)[O-])cc1)CC(C)(C)OC3 | u | -5% | u | -16% | -32%
CCCCNC(=O)CC(NS(=O)(=O)c1ccc(C)cc1)c1ccco1 (stereo not drawn) | -14% | 46% | 3% | -3% | -3%
CCC(O)CNc1nc(-n2nc(C)cc2C)nc2sc3c(c12)CCCC3 (stereo not drawn) | x | x | 3%[59 µM] | 2% | -2%
CC(=O)c1ccc(C(=O)N(CCCN(C)C)c2nc3c(C)c(C)ccc3s2)cc1 | u | u | -38%[59 µM] | x | u
Cc1ccc(NC2=CC(=O)C(=O)c3ccccc32)c(C)c1 | -14% | 17% | -2%[2.33 µM] | -1% | u
Cc1nn(CCC(=O)NNC(=S)Nc2ccc(Cl)cc2)c(C)c1[N+](=O)[O-] | -19% | -7% | 10µM* | 15%[11.4 µM] | 4%
O=C(NCCCCc1ccccc1)c1cccc(NC(=O)C2CC2)c1 | 56µM* | 33% | x | x | x
NC(N)=NS(=O)(=O)c1ccc(NC(=S)NC(=O)c2ccc3c(c2)OCO3)cc1 | -3% | 14% | 45µM* | x | -27%
Cc1c(Cl)cn2c(=O)cc(CN3CCN(c4ccc(F)cc4)CC3)nc2c1Cl | x | x | 50µM* | x | u
SMILES | JMJD2A Tudor inh | HP1b chromo inh | G9a inh | L3MBTL1 inh | BAZ2B inh
c1coc(CNc2nc(-c3ccncc3)cs2)c1 | u | -30% | -24%[59 µM] | -5% | -11%
CC(=O)c1cccc(NC(=O)Cc2cccs2)c1 | -15% | 20% | u | -13% | -8%
COc1cccc(C(C2C(=O)CC(C)(C)CC2=O)C2C(=O)CC(C)(C)CC2=O)c1 | -6% | 61% | 79µM* | x | -2%
CC(c1ccccc1)n1c(-c2ccc(Cl)cc2)n[nH]c1=S (stereo not drawn) | -34% | 33% | x | -14% | -35%
COc1ccc(NC(=O)c2ccccc2NS(=O)(=O)c2ccc(C)cc2)c([N+](=O)[O-])c1 | u | -30% | 3.2µM* | -9% | u
COC(=O)C1=C(C)N(Cc2cccnc2)C(=O)C1 | -20% | 32% | 14µM* | 11% | 2%
O=C(OCC(=O)N(Cc1ccccc1)Cc1ccccc1)c1ccccc1NCCO | 16% | 72% | 40µM* | 17% | 6%
